Bioassay records: PubChem BioAssay, National Center for Advancing Translational Sciences (NCATS)
Sampled rows, rich in hits. Any-hit rate of the full collection: about 17%.
DT40 TDP1 no CPT – qHTS for Inhibitors of human tyrosyl-DNA phosphodiesterase 1 (TDP1): qHTS in cells in absence of CPT; DT40 Tdp1-/- hTDP1 cells, no CPT, ATP luminescence, 48 h; Potency, µM (top dose mostly 46.2 µM), for inactives: top-dose activity change, negative = growth inhibition, usual class: inhibitors; actives 15% (n = 420,000); AID 686978, 2013; note: % is set by controls: 0 for no effect and ±100 for the full control effect; nearly all actives have a fitted effect of over 55% in size
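A cellular qHTS used chicken DT40 cells lacking endogenous Tdp1 but carrying stably transfected human TDP1. Compounds were applied without camptothecin, and cell growth kinetics were judged by ATP-dependent luminescence after ≥48 hr.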
DT40 TDP1 CPT – DT40-hTDP1 cell growth loss with CPT; chicken DT40 Tdp1-/-;hTDP1 cells + 20 nM CPT, ATP luminescence, 48 h; Potency, µM (series often up to 46.2 µM), for the others: top-dose activity change, negative = growth inhibition, usual class: inhibitors; actives 12% (n = 420,000); note: % is set by controls: 0 for no effect and ±100 for the full control effect; nearly all actives have a fitted effect of over 55% in size
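Chicken DT40 Tdp1-/- cells stably complemented with human TDP1 were seeded at 400 cells/well in medium containing 20 nM camptothecin, exposed to pin-transferred compounds, and grown at 37 °C for at least 48 hr. Viability was read as ATP luminescence.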
TDP1 block – blocks human tyrosyl-DNA phosphodiesterase 1. recombinant TDP1, AlphaScreen DNA substrate cleavage. Potency, µM (series often up to 130 µM), for the others: top-dose activity change, negative = inhibition, actives largely listed as inhibitors. Q9NUW8. AID 485290. actives 0.28% (n = 350,000); note: % is set by controls: 0 for no effect and ±100 for the full control effect; nearly all actives have a fitted effect of over 40% in size
Target sequence (Q9NUW8 whole entry, looked up): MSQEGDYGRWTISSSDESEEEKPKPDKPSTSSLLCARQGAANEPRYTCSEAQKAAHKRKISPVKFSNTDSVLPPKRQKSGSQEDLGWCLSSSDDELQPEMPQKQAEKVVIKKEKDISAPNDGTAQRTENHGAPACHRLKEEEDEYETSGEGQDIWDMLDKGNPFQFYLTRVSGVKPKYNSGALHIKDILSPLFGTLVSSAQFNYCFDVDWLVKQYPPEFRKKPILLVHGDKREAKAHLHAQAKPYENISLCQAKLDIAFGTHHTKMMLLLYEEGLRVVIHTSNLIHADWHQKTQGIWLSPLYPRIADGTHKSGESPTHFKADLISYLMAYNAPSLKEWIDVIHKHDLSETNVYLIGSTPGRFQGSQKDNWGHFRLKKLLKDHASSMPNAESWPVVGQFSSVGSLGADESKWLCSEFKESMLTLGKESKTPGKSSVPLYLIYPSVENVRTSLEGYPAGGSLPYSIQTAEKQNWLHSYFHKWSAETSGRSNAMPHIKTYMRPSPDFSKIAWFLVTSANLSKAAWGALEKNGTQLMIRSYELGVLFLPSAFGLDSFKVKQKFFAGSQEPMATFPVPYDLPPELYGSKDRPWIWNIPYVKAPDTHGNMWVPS
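Enzyme-compound mixtures sat 15 min at room temperature, followed by a 5 min reaction with 15 nM final substrate and 10 min with AlphaScreen beads. Recombinant human Tdp1 was used at 1 nM final.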
ClpP mod – qHTS Assay for Activators of ClpP; ATP-dependent Clp protease proteolytic subunit (Bacillus subtilis (strain 168)), P80244; purified B. subtilis ClpP, FRET peptide cleavage, 20 min; actives 1.9% (n = 340,000); Potency, µM (doses to about 57.5 µM), for the others: at the highest dose activity change, negative = active; active = well fitted falling curve with a large enough effect; inconclusive = small, poorly fitted or top-dose-only effect; inactive = no such curve, though single readings can be large or run the other way; note: the source files actives as falling curves though it sought activators and does not explain the sign; nearly all actives have a fitted effect of over 65% in size
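Buffer: 100 mM Tris/HCl pH8, 100 mM KCl, 0.05% low protease BSA, 2.5% glycerol, 0.01% Tween-20. ClpP 10 microg/mL final; 20 min RT; delta FRET normalized to ADEP and DMSO controls.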
The depositor's hits bear a star; ? = inconclusive; nt = no result shown; [ ] = another dose, or the depositor's remark. Unless noted, calls come from the whole dose curve; as a rule, active = well fitted curve in the direction sought with a large enough effect; inconclusive = small, poorly fitted or top-dose-only effect, or another doubt; inactive = no such curve, though single readings can be large; an effect the other way counts as inactive or inconclusive. Potency is the fitted concentration of half-maximal effect.

SMILES	DT40 TDP1 no CPT	DT40 TDP1 CPT	TDP1 block	ClpP mod
CC(=O)Nc1cccc(-c2cn3ccc(C)cc3n2)c1	-8%	-16%	-6%	3%
CCCCNc1c(-c2ccc(-c3ccc(C(C)=O)cc3)c(OC)c2)nc2cc(C)ccn12	10µM*	18µM*	0%	1%
Cn1nc(-c2ccc(C(=O)Nc3cccc(Cl)c3)cc2)c2ccccc2c1=O	?	?	-1%	-18%
CCOC(=O)c1c(NC(=O)COC(=O)/C=C/c2ccco2)sc2c1CC(C)(C)NC2(C)C	5.8µM*	?	nt	-2%
CC(C)Oc1ccc(CNC(=O)CN2C(=O)c3cccnc3Oc3ccc(Cl)cc32)cc1	18µM*	16µM*	5%	-3%
O=C(c1ccc2ncsc2c1)N1CCN(c2ccc(O)cc2)CC1	21µM*	?	-8%	-1%
O=C(CSc1nnc(-c2ccc(F)cc2)c2ccccc12)Nc1ccccc1	?	?	3%	0%
CC1CCCC(NC(=O)COC(=O)/C=C/c2ccc(S(=O)(=O)N3CCOCC3)cc2)C1C (stereo not given)	-21%	-17%	6%	nt
CC(C)N(C(=O)[C@H]1C[C@H](CC(=O)NCCC2=CCCCC2)C(=O)N2CCc3c([nH]c4ccc(Cl)cc34)[C@]12C)C(C)C	26µM*	29µM*	1%[56.1 µM]	-17%
CCN(CC)CCN(C(=O)CCS(=O)(=O)c1ccccc1)c1nc2cc(OC)c(OC)cc2s1	?	?	6%	-2%
COc1ccc(-n2ncc(C(=O)NCc3ccco3)c2C2CCN(C(=O)OC(C)(C)C)CC2)cc1	?	?	5%	1%
Cc1ccc(CSC2=NCCN2S(=O)(=O)c2ccc(C)cc2)cc1	?	23µM*	nt	1%
CCOC(=O)[C@]12CCCC=C1N(CCC1=CCCCC1)C(=O)[C@H](CC(=O)NCc1ccc(C)o1)C2	13µM*	?	nt	1%
O=C(NCc1ccco1)/C(=C/c1ccc(C(F)(F)F)cc1)c1nc2ccccc2[nH]1	?	?	8%	-24%
Cc1ccc(C)c(Cn2c(=O)n(C(C)C)c(=O)c3oc4ccccc4c32)c1	-2%	9%	-3%	-5%
CCOc1ccc(C(NC(C)=O)c2cc(Cl)c3cccnc3c2O)cc1 (stereo not given)	4µM*	3.2µM*	nt	-2%
COc1cc(C(=O)N/C(=C\c2cn(S(=O)(=O)N(C)C)c3ccccc23)C(=O)N2CCCC2)cc(OC)c1OC	?	?	4%	-6%
FC(F)(F)c1cc(Cl)c2nc(-c3ccccc3)c(Cc3ccccc3)n2c1	3%	-21%	nt	-13%
CCN1CCN(C(c2ccc(OC)cc2)c2c(O)cc(C)n(CCOC)c2=O)CC1 (stereo not given)	6%	5%	-11%	-2%
O=C(NCc1ccccc1)C(c1ccncc1)n1c(=O)c(-c2ccccc2)nc2ccccc21 (stereo not given)	?	-21%	nt	4%
O=C(Cc1ccc([N+](=O)[O-])cc1)N1N=C(c2ccncc2)CC1(O)C(F)(F)F (stereo not given)	?	21µM*	5%	0%
COc1ccccc1C(=O)Nc1nc2ccc(S(C)(=O)=O)cc2s1	?	?	4%[56.1 µM]	?
O=C(CCn1cnc2onc(-c3ccc(F)cc3)c2c1=O)Nc1cccc(C(F)(F)F)c1	16µM*	16µM*	-4%	0%
O=C(O)c1cccc(N2C(=O)/C(=C/c3ccc(SCc4ccc(Cl)cc4)o3)SC2=S)c1	?	21µM*	nt	-8%
CCc1ccccc1Oc1nc(NCCOC)nc2cc(-c3ccccc3)sc12	?	?	nt	22µM*
SMILES	DT40 TDP1 no CPT	DT40 TDP1 CPT	TDP1 block	ClpP mod
C#CC(=O)CC1(CN(Cc2ccccc2)C(=O)OC(C)(C)C)CCCCC1	10µM*	12µM*	nt	-1%
Cc1ccc(Nc2nc(NCc3ccco3)nc3nccnc23)c(C)c1	?	?	8.9µM*	0%
Cc1cc(NC(=O)c2ccccc2F)on1	3%	13µM*	5%	nt
CCN(CC)CCN(Cc1cc2cccc(C)c2[nH]c1=O)C(=S)Nc1ccccc1	?	?	-3%	nt
CCCCNC(=S)N(Cc1c(C)noc1C)c1ccccc1	-22%	1%	-2%	4µM*
O=C(CSc1ccc([N+](=O)[O-])cc1)Nc1ccccc1N1CCOCC1	21µM*	?	3%	0%
COc1ccc(/C=C/C(=O)OCC(=O)NCCC2=CCCCC2)cc1OC	16µM*	?	1%	-2%
O=C(NNS(=O)(=O)c1ccc(F)cc1)C1CCN(Cc2cccc(F)c2)CC1	-13%	-2%	0%	nt
Cc1cc(NCc2ccccc2)nc2ccccc12	?	?	3%	-7%
O=C(N1CCOCC1)N1CCN(CC(O)COc2ccc3ccccc3c2)CC1 (stereo not given)	-29%	1%	-3%	-3%
CCOc1ccc(NC(=O)COc2ccc(S(=O)(=O)NC3CCCCC3)cc2)cc1	?	?	7%	1%
CCC(CCC(C)C1CCC2C3CC=C4CC(OC(C)=O)CC[C@@]4(C)C3CC[C@@]12C)C(C)C (stereo not given in full)	-11%	-22%	10%	nt
Cc1ccccc1N(C)C(=O)c1noc2c1COc1ccccc1-2	15µM*	23µM*	-3%	5%
CC12C(=O)N(c3cccc4cccnc34)C(=O)C1C1C=CC2C1 (stereo not given)	5%	38%	4%	0%
CCn1ncc(C2=NOC(C(=O)NCc3ccc(Cl)cc3)C2)c1C (stereo not given)	5.8µM*	5.8µM*	0%	0%
CCCn1nc([N+](=O)[O-])c(C(C#N)c2nc3ccccc3s2)c(Cl)c1=O (stereo not given)	16µM*	18µM*	12%	-2%
O=C(NCc1cccc(F)c1)c1ccc2nc(N3CCCCC3)sc2c1	-29%	?	4%	?
CC(SCc1ccccc1)C(=O)Nc1ccc(F)cc1 (stereo not given)	-18%	-19%	-8%	-1%
